Records with an inconclusive call do not appear. Values without a mark were called inactive. Calls of active or inactive are those of the source. The call rests on the fitted dose curve; in most records, active means well fitted cell-killing curve with a large enough effect in the repeat runs; inconclusive means weak or mixed curves, or effect the other way; inactive means flat fitted curve, though single readings scatter.
Assay: qHTS RealTime-Glo MT Cell Viability Assay in HepG2 cells - 0 hour (AID 1224889); further: nearly all actives have a fitted effect of over 50% in size
Conditions: RealTime-Glo luminescence; series mostly up to 76.8 µM; activity change, negative = cytotoxicity: at the top concentration
Excerpt: U.S. Tox21 Program National Center for Advancing Translational Sciences [NCATS] NIH Chemical Genomics Center [NCGC] U.S. Environmental Protection Agency [EPA] National Institutes of Environmental Health Sciences [NIEHS] National Toxicology Program [NTP] U.S. Food and Drug Administration [FDA] Tox21 Assay Overview: Measure of cell viability is critical in the cell-base assay. Analysis of cell viability is necessary for the characterization of cell responses to cytotoxic drugs and environmental stress. A RealTime-Glo MT Cell Viability Assay to monitor cell viability in real time of continues cell culture during 40 hours of compound treatment was used to screen Tox21 10K library compounds in HepG2 cells. The RealTime-Glo MT Cell Viability Assay is a nonlytic, homogeneous, bioluminescent method to measure cell viability in real time using a simple, plate-based method. The assay involves adding NanoLuc luciferase and a cell-permeant prosubstrate to cells in culture. Viable cells reduce the proprietary prosubstrate to generate a substrate for NanoLuc luciferase. This substrate diffuses from cells into the surrounding culture medium, where it is rapidly used by the NanoLuc Enzyme to produce a luminescent signal. The signal correlates with the number of viable cells, making the assay well suited for cytotoxicity studies.
Tox21 Assay Protocol Summary: The mixture of HepG2 cell suspension and reagents were dispensed at 600cells/6 ul/well in 1536-well tissue culture treated black solid bottom plates using a Multidrop dispenser. After the assay plates were incubated at a 37 C/5% CO2 incubator for 5 hours, 23 nL of compounds dissolved in DMSO, positive and negative controls was transferred to the assay plate by a pintool work station. The plates were incubated at 37 C for 40 hours. The luminescence intensity were measured at 0h, 8h, 16h, 24h, 32h and 40h time points using ViewLux plate reader during compound treatment.
On the % scale 0 is the no-effect control and ±100 the full control effect; potency means the concentration at half of the fitted maximal effect.

Q: For CC(C)(C)c1cc([N+](=O)[O-])cc(C(C)(C)C)c1O, which “activity change, negative = cytotoxicity” value is on record?
A: Its value is -21.8%.

Q: With COc1cccc2c1C(=O)c1c(O)c3c(c(O)c1C2=O)C[C@@](O)(C(=O)CO)CC3OC1CC(N2CCOC(OC)C2)C(O)C(C)O1 (stereo not given in full) as the compound, how does the “activity change, negative = cytotoxicity” value read?
A: The value was 2% [at 35.3 µM].

Q: With N#CSCSC#N as the compound, how does the Potency read?
A: Its Potency is “inactive”.

Q: Which “activity change, negative = cytotoxicity” value does the source give for ClCc1ccccc1CCl here?
A: The value was 4.04%.

Q: With CCCCCCCCCCCCCCCC[N+](C)(C)C as the compound, how does the Potency read?
A: Its Potency is “inactive”.

Q: Which “activity change, negative = cytotoxicity” value does the source give for CCCCCCCCCCCCCCC(Br)C(=O)O (stereo not given) here?
A: The value was 1.52%.

Q: For ClC(Cl)=C(Cl)Cl, which “activity change, negative = cytotoxicity” value is on record?
A: Its value is 12.3%.

Q: With CC(C)CC(C)(c1ccc(O)cc1)c1ccc(O)cc1 as the compound, how does the “activity change, negative = cytotoxicity” value read?
A: The value was -9.45%.

Q: Which “activity change, negative = cytotoxicity” value does the source give for CCOP(=S)(OCC)OC(Cl)C(Cl)(Cl)Cl (stereo not given) here?
A: The value was -3.72%.

Q: With CC(=[OH+])/C=C(/C)[O-].CC(=[OH+])/C=C(\C)[O-].CC(=[OH+])/C=C(\C)[O-].[Fe] as the compound, how does the “activity change, negative = cytotoxicity” value read?
A: The value was -1.72%.

Q: With CC(=O)O[C@H]1CC[C@@]2(C)C(=CC[C@@H]3[C@@H]2CC[C@]2(C)C(=O)CC[C@@H]32)C1 as the compound, how does the “activity change, negative = cytotoxicity” value read?
A: Its value is -2.69%.

Q: For COC(=O)N(C(=O)N1COC2(C(=O)OC)Cc3cc(Cl)ccc3C2=N1)c1ccc(OC(F)(F)F)cc1 (stereo not given), which “activity change, negative = cytotoxicity” value is on record?
A: Its value is 0.012% [at 35.3 µM].

Q: With C[C@]12CC[C@@H]3c4ccc(OC(=O)N(CCCl)CCCl)cc4CC[C@H]3[C@@H]1CC[C@@H]2O as the compound, how does the “activity change, negative = cytotoxicity” value read?
A: Its value is -21.2% [at 35.3 µM].

Q: With CC(C)[C@H](C(=O)O[C@H](C#N)c1cccc(Oc2ccccc2)c1)c1ccc(Cl)cc1 as the compound, how does the “activity change, negative = cytotoxicity” value read?
A: Its value is 3.47%.

Q: With CCc1nn(C)c(C(=O)NCc2ccc(C(C)(C)C)cc2)c1Cl as the compound, how does the “activity change, negative = cytotoxicity” value read?
A: Its value is 6.55%.

Q: For CC(C)CC(C)Nc1ccc(Nc2ccccc2)cc1 (stereo not given), which Potency is on record?
A: The Potency was 24.1 µM (active).

Q: For N#CNC#N, which “activity change, negative = cytotoxicity” value is on record?
A: Its value is 18.5%.

Q: For COc1cc(N)c(Cl)cc1C(=O)NC1CN2CCC1CC2 (stereo not given), which “activity change, negative = cytotoxicity” value is on record?
A: Its value is -0.698% [at 35.3 µM].

Q: Which “activity change, negative = cytotoxicity” value does the source give for O=C(CCCN1CCC2(CC1)C(=O)NCN2c1ccccc1)c1ccc(F)cc1 here?
A: The value was -10.7% [at 35.3 µM].

Q: With N#CCCC(Br)(C#N)CBr (stereo not given) as the compound, how does the “activity change, negative = cytotoxicity” value read?
A: The value was -9.38%.

Q: For C=CCC1=C(C)C(OC(=O)C2C(C=C(C)C)C2(C)C)CC1=O (stereo not given), which “activity change, negative = cytotoxicity” value is on record?
A: The value was 2.3%.

Q: Which “activity change, negative = cytotoxicity” value does the source give for CC(=O)c1ccc(-c2ccccc2)cc1 here?
A: Its value is 8.74%.

Q: For Oc1ccc(C2(c3ccc(O)cc3)c3ccccc3-c3ccccc32)cc1, which “activity change, negative = cytotoxicity” value is on record?
A: The value was -20.1%.

Q: Which “activity change, negative = cytotoxicity” value does the source give for CC(Cl)CN(C)C (stereo not given) here?
A: The value was -2.62%.

Q: Which “activity change, negative = cytotoxicity” value does the source give for Nc1ccc(Sc2ccc(N)cc2)cc1 here?
A: Its value is -31.3%.

Q: For CC(C)OS(C)(=O)=O, which “activity change, negative = cytotoxicity” value is on record?
A: Its value is 0.592%.

Q: For O=[N+]([O-])c1cc(C(F)(F)F)c(Cl)c([N+](=O)[O-])c1Cl, which “activity change, negative = cytotoxicity” value is on record?
A: The value was -0.762%.

Q: With CCCN(CCC)CCc1c[nH]c2ccccc12 as the compound, how does the “activity change, negative = cytotoxicity” value read?
A: The value was 1.59%.

Q: With Cc1cc(C)c(C2=C(OC(=O)CC(C)(C)C)C3(CCCC3)OC2=O)c(C)c1 as the compound, how does the “activity change, negative = cytotoxicity” value read?
A: Its value is -13%.

Q: For CC(C)Oc1cccc(NC(=O)c2ccccc2C(F)(F)F)c1, which “activity change, negative = cytotoxicity” value is on record?
A: The value was -21%.

Q: With Cl/C=C\CCl as the compound, how does the “activity change, negative = cytotoxicity” value read?
A: Its value is 7.79%.

Q: For COC(=O)N(C(=O)N1CO[C@@]2(C(=O)OC)Cc3cc(Cl)ccc3C2=N1)c1ccc(OC(F)(F)F)cc1, which “activity change, negative = cytotoxicity” value is on record?
A: Its value is -0.696%.

Q: With c1ccc(OCC2CO2)cc1 (stereo not given) as the compound, how does the “activity change, negative = cytotoxicity” value read?
A: The value was -1.18%.

Q: For S=C=Nc1cccc2ccccc12, which “activity change, negative = cytotoxicity” value is on record?
A: The value was -14.2%.

Q: With BrCBr as the compound, how does the “activity change, negative = cytotoxicity” value read?
A: Its value is 0.0576%.

Q: With Clc1ccc(-c2ccc(Cl)c(Cl)c2Cl)c(Cl)c1Cl as the compound, how does the “activity change, negative = cytotoxicity” value read?
A: Its value is -6.65%.

Q: With O=C(O)COc1nc(Cl)c(Cl)cc1Cl as the compound, how does the “activity change, negative = cytotoxicity” value read?
A: The value was 2.42%.

Q: With Nc1ccccc1C(=O)Oc1ccc2ccccc2c1 as the compound, how does the “activity change, negative = cytotoxicity” value read?
A: The value was -0.979%.

Q: For CC1(C)CC/C(=C/c2ccc(Cl)cc2)C1(O)Cn1cncn1 (stereo not given), which “activity change, negative = cytotoxicity” value is on record?
A: Its value is -4.37%.

Q: For CC(C)N1C(=O)N(c2ccccc2)CSC1=NC(C)(C)C, which “activity change, negative = cytotoxicity” value is on record?
A: The value was -1.92%.
